Source: PubChem BioAssay (NCI)
Compounds without any hit were thinned out: in the full panel of roughly 79,000, 15% have a hit. Values without a mark were called inactive. The source made the active and inactive calls. Cut-off read from the data, not from the text of the source: active = growth inhibition above about 70%; inactive = the rest.

Key:
[1] = NCI Yeast Anticancer Drug Screen. Data for the rad50 strain (AID 155);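 note: 0% = growth of vehicle-only cultures of the same strain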; conditions: S. cerevisiae rad50 strain growth inhibition, stronger effect = higher value
Method in brief: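 Genetically altered yeast (DNA repair pathway); compound treatment; growth inhibition vs vehicle ctrl.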

[2] = NCI Yeast Anticancer Drug Screen. Data for the mec2-1 strain (AID 157); conditions: S. cerevisiae mec2-1 strain, stronger effect = higher value
Method in brief: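 mec2-1 yeast strain, carrying an alteration in DNA damage repair or cell cycle control, was exposed to compounds; growth inhibition was measured relative to vehicle-treated controls.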

[3] = NCI Yeast Anticancer Drug Screen. Data for the sgs1 mgt1 strain (AID 161);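 note: 0% = growth of cultures given vehicle only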; conditions: S. cerevisiae sgs1 mgt1 strain, stronger effect = higher value
Method in brief: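 Yeast cells carrying a defined DNA-repair defect were exposed to test compounds. Growth inhibition was measured relative to vehicle-treated controls.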

[4] = NCI Yeast Anticancer Drug Screen. Data for the cln2 rad14 strain (AID 165);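 note: 0% = growth equal to vehicle treated cultures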; conditions: S. cerevisiae cln2 rad14 strain, stronger effect = higher value
Method in brief: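 Yeast carrying cln2 and rad14 alterations (cell cycle control and DNA damage repair) were exposed to compounds. Growth inhibition was measured against vehicle-treated controls.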

[5] = NCI Yeast Anticancer Drug Screen. Data for the bub3 strain (AID 167); conditions: S. cerevisiae bub3 mutant strain, stronger effect = higher value
Method in brief: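 Yeast carrying a defined mutation is treated with each compound, and growth is compared with that of vehicle-exposed cells to give inhibition.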

[6] = NCI Yeast Anticancer Drug Screen. Data for the mlh1 rad18 strain (AID 175); conditions: S. cerevisiae mlh1 rad18 strain growth inhibition, stronger effect = higher value
Method in brief: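 Growth inhibition of the yeast strain was measured after compound exposure and expressed relative to vehicle-treated controls. The strain carries defined defects in DNA damage repair.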

[7] = at 5.0 µM (retest, dose inferred, filed as 0.5)
[8] = at 50.0 µM (retest, dose inferred, filed as 5.0)

SMILES	growth inhibition [1, 7]	growth inhibition [1, 8]	growth inhibition ([1]; at 50.0 µM)	growth inhibition [2, 7]	growth inhibition [2, 8]	growth inhibition ([2]; at 50.0 µM)	growth inhibition [3, 7]	growth inhibition [3, 8]	growth inhibition ([3]; at 50.0 µM)	growth inhibition [4, 7]	growth inhibition [4, 8]	growth inhibition ([4]; at 50.0 µM)	growth inhibition [5, 7]	growth inhibition [5, 8]	growth inhibition ([5]; at 50.0 µM)	growth inhibition [6, 7]	growth inhibition [6, 8]	growth inhibition ([6]; at 50.0 µM)
c1ccc(C2NCCNC2c2ccccc2)cc1 (configuration not stated)	1%	-5%	2.15%	0%	-10%	15%	0%	-9%	22.3%	3%	-6%	-1.8%	4%	5%	55.3%	-3%	-7%	-19.2%
O=C(Nc1cccc(C(F)(F)F)c1)Oc1ccc(Cl)c2cccnc12	77% (active)	98% (active)	89.8% (active)	66%	99% (active)	91.8% (active)	98% (active)	99% (active)	92.8% (active)	90% (active)	98% (active)	88.9% (active)	94% (active)	99% (active)	91.7% (active)	71% (active)	99% (active)	91.7% (active)
CN(C)c1ccc(/C=C/c2sc3ccc4ccccc4c3[n+]2C)cc1	97% (active)	96% (active)	89.1% (active)	99% (active)	98% (active)	89.7% (active)	100% (active)	98% (active)	90.2% (active)	99% (active)	97% (active)	89.5% (active)	99% (active)	97% (active)	89.8% (active)	98% (active)	97% (active)	89.2% (active)
O=[N+]([O-])C=C(c1ccccc1)c1ccccc1	-23%	93% (active)	96.8% (active)	-12%	89% (active)	87.8% (active)	7%	86% (active)	77.8% (active)	-20%	63%	76.8% (active)	-1%	90% (active)	88% (active)	-12%	94% (active)	93.2% (active)
C[C@@H]1CCC([C@@H](C)[C@H]2CC[C@H]3[C@@H]4CC[C@H]5C[C@@H](O)CC[C@]5(C)[C@H]4CC[C@]23C)=NC1	73% (active)	98% (active)	87.5% (active)	60%	98% (active)	89% (active)	90% (active)	99% (active)	91.6% (active)	60%	98% (active)	88.7% (active)	84% (active)	98% (active)	88.5% (active)	95% (active)	98% (active)	89% (active)
NCCCN(CCCN)CCCNCc1c2ccccc2c(CNCCCN(CCCN)CCCN)c2ccccc12	88% (active)	99% (active)	90.6% (active)	62%	99% (active)	93% (active)	67%	98% (active)	93.3% (active)	36%	98% (active)	92.7% (active)	89% (active)	99% (active)	92.6% (active)	96% (active)	99% (active)	91.1% (active)
CCCCCCCCCCCC[N+]1(CCCCCCCCCCCC)CCCC(C)C1 (configuration not stated)	99% (active)	99% (active)	88.8% (active)	100% (active)	94% (active)	91.3% (active)	100% (active)	99% (active)	91.1% (active)	99% (active)	99% (active)	88.1% (active)	99% (active)	99% (active)	90% (active)	99% (active)	99% (active)	88.7% (active)
Cc1cccc2c(N)c3ccccc3nc12	12%	57%	87.7% (active)	3%	13%	43.3%	1%	7%	73.7% (active)	6%	15%	45.6%	0%	-9%	45%	6%	24%	67.8%
Clc1ccccc1C(c1ccccc1)(c1ccccc1)n1ccnc1	44%	99% (active)	99.3% (active)	20%	99% (active)	99.8% (active)	53%	99% (active)	99.6% (active)	18%	99% (active)	99.2% (active)	34%	99% (active)	99.6% (active)	30%	99% (active)	99.7% (active)
COc1cc(-c2ccc(-[n+]3nc(-c4ccc([N+](=O)[O-])cc4)nn3-c3ccc([N+](=O)[O-])cc3)c(OC)c2)ccc1-[n+]1nc(-c2ccc([N+](=O)[O-])cc2)nn1-c1ccc([N+](=O)[O-])cc1	95% (active)	94% (active)	89.5% (active)	98% (active)	98% (active)	91.4% (active)	94% (active)	96% (active)	90.2% (active)	96% (active)	97% (active)	88.5% (active)	97% (active)	97% (active)	90.2% (active)	97% (active)	96% (active)	90% (active)
O=C1C=CC(O)=CC1=P(c1ccccc1)(c1ccccc1)c1ccccc1	2%	11%	48.1%	-1%	6%	-8.55%	-1%	2%	47.5%	-2%	-3%	7.4%	-4%	2%	25.9%	3%	8%	34.5%
C[n+]1ccccc1C[n+]1ccccc1	4%	28%	67.4%	5%	17%	36.1%	1%	35%	66.8%	6%	14%	-10.1%	2%	20%	26.2%	15%	17%	53.9%
Clc1ccc(-n2ncc3c(NCCCN4CCOCC4)ncnc32)cc1	3%	82% (active)	56%	6%	70% (active)	62.1%	1%	81% (active)	82.8% (active)	19%	62%	35.4%	16%	77% (active)	47.4%	9%	79% (active)	75.6% (active)
CC1(C)N=c2cc3c(cc2N1c1ccc(Cl)cc1)=Nc1ccccc1N3c1ccc(Cl)cc1	17%	-4%	96.1% (active)	7%	-4%	94.2% (active)	16%	1%	97.1% (active)	10%	-4%	95.2% (active)	7%	1%	94% (active)	35%	-5%	96.3% (active)
CCCCCCCCCCCC(=O)OC(C)C(=O)NCCCC (configuration not stated)	0%	21%	-18.2%	0%	18%	13.6%	2%	68%	-2.05%	-2%	-3%	26.4%	-1%	9%	-5.95%	-17%	32%	75.2% (active)
Cc1onc(-c2ccccc2)c1C(=O)N/N=C/c1cc(Cl)cc(Cl)c1O	92% (active)	95% (active)	80.6% (active)	96% (active)	96% (active)	88.5% (active)	93% (active)	98% (active)	90.8% (active)	87% (active)	96% (active)	84.5% (active)	94% (active)	63%	87.8% (active)	96% (active)	94% (active)	85.2% (active)
O=C(c1ccccc1)C(O)C(Br)(CBr)c1ccccc1 (configuration not stated)	19%	97% (active)	90.7% (active)	11%	98% (active)	94.5% (active)	4%	98% (active)	97.3% (active)	15%	82% (active)	94.8% (active)	2%	98% (active)	96.8% (active)	6%	97% (active)	93.7% (active)
CCCCC(CCc1ccc([N+](=O)[O-])cc1)(C(C)=O)C(=O)OCC (configuration not stated)	1%	-41%	59.7%	2%	-10%	13.1%	-2%	24%	47%	-4%	-14%	4.75%	11%	45%	83.2% (active)	-10%	-50%	62%
Cc1cc(C(=O)c2ccc(Cl)cc2)ccc1O	0%	4%	72.4% (active)	-4%	-2%	57.5%	0%	4%	85.9% (active)	-6%	-9%	46%	-3%	0%	24.8%	-1%	-2%	70.5% (active)
